HT1080 IDH1KD tx = HT-1080 IDH1 knockdown cell toxicity (counter line). HT-1080 IDH1 knockdown viability, ATP luminescence, 48 h. Potency, µM (titrated, usually from 46.1 µM), hits mostly cytotoxic. hit rate 2% among 360,000. AID 686971
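IDH1KD HT-1080 cells, 750/well, RPMI + 5% FBS; compound pinned after 2 h settling; 48 h, 37 °C; CellTiter-Glo luminescence; % activity normalised to DMSO and no-cell wells; curves fitted, classed by r2 and efficacy.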
SW480 rerep = induces DNA re-replication in SW480 colon adenocarcinoma cells; Potency, µM (series often up to 46.1 µM), hits mostly activators; hit rate 1.8% among 340,000; SW480 DNA re-replication, Hoechst DNA content imaging, 48 h; AID 624297; also: nearly all actives have a fitted effect of over 55% in size
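First, 250 cells per well were seeded. Next, compound or vehicle (23 nL) was pinned in, plates sat 48 hr at 37 C. Finally Hoechst was added for 40 min before fluorescence scanning.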
KB-V1 MDR tox = kills drug-selected multidrug resistant KB-V1 cells | KB-V1 MDR cells viability, CellTiter-Glo, 72 h | Potency, µM (doses to about 46.1 µM), actives largely listed as cytotoxic | hit rate 3.4% among 400,000 | AID 1347076; also: nearly all actives have a fitted effect of over 60% in size
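Luminescent ATP read-out (CellTiter-Glo, 10 min) measures survival of drug-selected KB-V1 MDR cells after 72 h, 37 degrees C compound exposure. Medium: phenol-red-free DMEM, 10% FBS. Values from fitted concentration-response curves.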
MCF10A rereplic = inducers of DNA re-replication in MCF 10A breast cells; MCF 10A DNA re-replication, Hoechst nuclear intensity, 48 h; AID 624296; Potency, µM (top dose mostly 46.1 µM), usual class: activators; hit rate 2.9% among 350,000; also: nearly all actives have a fitted effect of over 50% in size
HT1080NT lethal = kills 2HG-producing HT-1080-NT fibrosarcoma cells. HT-1080-NT fibrosarcoma viability, CellTiter-Glo ATP luminescence, 48 h. Potency, µM (titrated, usually from 46.1 µM), actives largely listed as cytotoxic. hit rate 1.6% among 360,000;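 also: NT is the 2HG producing partner of a matched IDH1 knockdown line; nearly all actives have a fitted effect of over 55% in size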
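Toxicity toward the 2HG-producing NT line was scored as %Activity, normalised to DMSO and no-cell wells, from CellTiter-Glo luminescence after 48 hours' treatment.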
KB-3-1 tox = KB-3-1 parental cell cytotoxicity; KB-3-1 viability, CellTiter-Glo ATP luminescence, 72 h; Potency, µM (titrated, usually from 46.1 µM), actives largely listed as cytotoxic; hit rate 1.4% among 400,000; also: nearly all actives have a fitted effect of over 60% in size
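Here the drug-naive KB-3-1 line serves as comparator for MDR sub-line selectivity; cells received compound titrations, 72 h at 37 °C, then CellTiter-Glo readout.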
A number is an active result; n = inactive; u = inconclusive; x = not tested or not shown; ! = not confirmed by another sample. Sampled rows, rich in hits. Any-hit rate of the full collection: about 7.9%. Calls follow the shape of the dose curve; as a rule, active = well fitted curve in the direction sought with a large enough effect; inconclusive = small, poorly fitted or top-dose-only effect, or another doubt; inactive = no such curve, though single readings can be large; an effect the other way counts as inactive or inconclusive.

SMILES	HT1080 IDH1KD tx	SW480 rerep	KB-V1 MDR tox	MCF10A rereplic	HT1080NT lethal	KB-3-1 tox
Cc1cc(C)c(Cc2c(C)nc3c(C(=O)NCc4ccco4)cnn3c2C)c(C)c1	n	n	2.91µM	u	n	20.6µM
O=C(CSc1ccc(Cl)cc1)N1CCN(c2ccc(Cl)cc2[N+](=O)[O-])CC1	u	n	u	18µM	u	n
O=C1C=CC(=O)N1c1cccc(-c2ccccc2)c1	u	u	n	20.6µM	20.6µM	n
COc1ccc(C(=O)O)cc1S(=O)(=O)NCCc1ccccn1	n	n	n	n	n	n
COc1cc(/C=C2\SC(=N)N(c3ccc4c(c3)OCO4)C2=O)cc(OC)c1O	n	u	n	u	n	n
COc1ccc(-c2cc(C(F)F)n3ncc(C(=O)N4CCSCC4)c3n2)cc1	n	5.17µM	n	u	n	n
CC(=NCCc1c(C)[nH]c2ccc(C)cc12)C1=C(O)CC(c2ccccc2)CC1=O (stereo not given)	8.2µM	6.5µM	5.8µM	2.3µM	n	5.8µM
COCCCNC(=S)N1CCN(c2nc3ccccc3s2)CC1	n	n	15µM	n	n	u
COP(=O)(OC)c1nc(-c2ccccc2)oc1NCc1ccccc1	n	n	n	n	n	n
C/C(=N\NC(=O)CNc1cccc(Cl)c1C)c1cccs1	n	18µM	n	n	n	n
CCCCn1c(N)c(C(=S)NC(=O)CC(C)(C)C)c(=O)n(C)c1=O	u	n	u	21µM	u	u
CC(C)(C)c1cc[n+](C2=C([O-])c3ccccc3C(=O)/C2=N\S(=O)(=O)c2cccs2)cc1	13µM	u	n	u	15µM	16µM
CN(CC(=O)Nc1ccccc1Br)C(=O)c1ccccc1OCc1ccc(Cl)cc1	n	n	5.8µM	n	n	u
COC(=O)C1=CN(Cc2ccccc2)C=C(C(=O)OC)C1c1cc(F)ccc1F	n	u	n	20.6µM	n	n
Cn1c(CCN2CCN(c3ccccn3)CC2)nc2cc(NS(=O)(=O)c3ccccc3)ccc21	n	u	n	23.1µM	n	n
COc1ccc2c(c1)O[C@@H](c1ccc3c(c1)OCO3)[C@H](OC(=O)Nc1cc(OC)c(OC)c(OC)c1)C2=O	x	16.4µM	x	3.66µM	x	x
O=C(O)Cn1cc(C(=S)N2CCCCC2)c2ccccc21	n	n	n	0.58µM	n	n
O=C(NCCc1c[nH]c2ccccc12)C(=O)NCC1OCCCN1S(=O)(=O)c1ccc(F)cc1 (stereo not given)	n	u	u	n	n	n
CCCn1c(SCC(=O)Nc2ccc(Cl)cn2)nnc1C1CC1	n	n	n	n	n	n
Cc1ccc(Oc2ccc(S(=O)(=O)N3CCOCC3)cc2C(N)=O)c(-n2nc3ccccc3n2)c1	4.1µM	5.2µM	18µM	4.6µM	u	6.5µM
CC(C)N(C(=O)[C@H]1C[C@H](CC(=O)NCCCN(C)C)C(=O)N2CCc3c([nH]c4cc(CCC(=O)N(C)C)ccc34)[C@]12C)C(C)C	n	n	n	u	n	n
N#CCC1c2ccccc2CCN1C(=O)Nc1ccc(Cl)cc1 (stereo not given)	n	n	n	n	n	n
COC(=O)c1cc(O)cc(OC)c1C(=O)c1c(O)cc(C)cc1O	n	n	n	u	n	n
Cc1ccc(CN2CCN(CC(=O)N=Nc3c(O)[nH]c4ccccc34)CC2)cc1	n	n	u	u	n	n
N=c1sc2ccccc2n1-c1ccccc1	u	u	u	u	n	u
SMILES	HT1080 IDH1KD tx	SW480 rerep	KB-V1 MDR tox	MCF10A rereplic	HT1080NT lethal	KB-3-1 tox
O=C(Nc1ccc(Nc2ccccc2)cc1)c1ccccc1F	n	4.6µM	n	u	n	n
O=C(OCC(=O)N1CCOCC1)c1ccc2[nH]c3c(c2c1)CCCC3	n	u	n	n	n	u
COc1cc(-c2noc(C)c2C#CC2(O)CCCCC2)cc(OC)c1OC	n	n	14.6µM!	n	n	u
COc1c(C(=O)Nc2ccc(CN3CCOCC3)cc2)cc2ccccc2c1Br	u	u	u	u	n	n
COc1ccc(C(=O)/C=C/c2cccc(OCc3ccccc3)c2)cc1CSCC(=O)O	u	n	u	n	n	u
CC1(C)N=C(N)N=C(N)N1c1cc(Cl)ccc1Cl	n	x	n	x	n	n
COc1ccc(-c2noc(CN(C)S(=O)(=O)c3c(C)cc(C)cc3C)n2)cc1OC	x	x	u	x	x	n
CC(=O)NCCNC(=O)C1(C)Cc2c(-c3ccccc3)ccnc2O1 (stereo not given)	n	x	n	x	u	n
CC(O)c1n(C)c(Cl)c[n+]1C (stereo not given)	n	n	n	n	n	n
CC(CCc1ccccc1)NC(=O)c1ccc(NC(=O)c2ccccc2)cc1 (stereo not given)	n	u	n	u	16µM	n
CCOc1ccc(C(=O)C(C)OC(=O)C2CCN(c3ccc(C(F)(F)F)cn3)CC2)cc1 (stereo not given)	n	n	u	n	n	u
COc1cc(/C=N/N=C(/N)c2nonc2N)cc(Br)c1OCc1cccc(C)c1	u	n	n	u	u	n
COc1cc(OC)cc(-c2c(-c3ccc(F)cc3)c3cc(-c4ccc5[nH]ccc5c4)ccc3n2C)c1	n	u	21µM	n	n	n
C=CCN1C(=O)/C(=C\c2ccc(Cl)cc2)N=C1SCC(=O)NCCC	n	n	u	n	n	n
CC(O)CNCCCOc1ccccc1OCc1ccccc1 (stereo not given)	n	n	u	n	n	n
CCc1cccc(CC)c1NC(=S)NCCc1c(C)[nH]c2ccc(C)cc12	n	15µM	5.8µM	u	n	6.5µM
COc1ccc(C2=Nn3c(nnc3-c3ccccn3)SC2)cc1	n	u	14.6µM	n	n	u
CN1CCN(c2nc(-c3ccccc3)c3cc(Cl)ccc3n2)CC1	n	7.9µM	u	4µM	u	u
Clc1ccc(-c2csc(=Nc3cccnc3)n2CCCn2ccnc2)cc1Cl	n	n	10.3µM	u	n	14.6µM
CN(C)c1ccc(/C=N/OC(=O)Nc2ccccc2Cl)cc1	n	n	u	n	n	23.1µM
COc1ccc(CCNC(=O)CCc2c(C)nc3cc(-c4ccccc4)nn3c2C)cc1OC	x	x	n	x	x	n
COc1cccc(-c2nc(S(=O)(=O)c3ccccc3)c(N3CCC(C)CC3)o2)c1	x	x	u	x	x	n
O=C1CC(SC(=Nc2ccccc2)Nc2ccccc2)C(=O)N1c1ccc(Cl)cc1 (stereo not given)	n	n	n	n	n	n
Cc1noc(C)c1C(=O)Nc1nc(-c2ccc(F)c(F)c2)cs1	n	n	21µM	n	n	n
Cc1nc(NC(=O)c2cccc(-c3cc4ccccc4oc3=O)c2)ccc1Br	n	n	u	21µM	n	u

Screens as filed in PubChem BioAssay.
